# Experimental data as given in PubChem BioAssay (NCI).
# The panel holds about 83,000 compounds, 20% with a hit somewhere; the sample as a whole holds those more often.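 The test compound was applied at a single concentration to cells in 96-well plates for 48 hours, and percent growth was recorded.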 Unmarked numbers belong to inactive results. Active and inactive are the calls of the source. Rule for the calls: active = growth percent below 10; inactive = the rest.
# Tests used:
# Assay in all cases: NCI-60 one-dose screen, 48 h (100 = growth as untreated, 0 = no growth, -100 = all killed)
# Conditions in all cases: 10 µM unless noted
# BT-549 breast = system: BT-549 breast
# MDA-MB-435 melanoma = system: MDA-MB-435 melanoma
# SW-620 colon = system: SW-620 colon
# MCF7 breast = system: MCF7 breast
# HCT-116 colon = system: HCT-116 colon
# KM12 colon = system: KM12 colon
# HCC-2998 colon = system: HCC-2998 colon
SMILES,growth (BT-549 breast),growth (MDA-MB-435 melanoma),growth (SW-620 colon),growth (MCF7 breast),growth (HCT-116 colon),growth (KM12 colon),growth (HCC-2998 colon)
CCOC(=O)n1cc(-c2nonc2-c2cn(C(=O)OCC)c3ccc(Br)cc23)c2ccccc21,98.3%,99.9%,85.8%,69.6%,62.7%,72.7%,
OB1OCc2cc(/C=C/c3cccc(C(F)(F)F)c3)ccc21,8.09% (active),20.8%,15.5%,21.8%,0.518% (active),14.6%,32.5%
COc1cc(C2CC(c3ccc(Nc4nc(Nc5ccc(Cl)cc5)nc(Nc5ccc(Cl)cc5)n4)cc3)=NN2C(C)=O)cc(OC)c1OC (centres undefined),104%,89.1%,106%,89%,84.9%,106%,100%
CCN(CC)CCn1c2ccc(O)cc2c2sc3cc(O)ccc3c(=O)c21,62.1%,40.5%,15.5%,8.08% (active),,29.4%,42.3%
O=c1[nH]c(Cc2nc3ccccc3s2)nc2cc(Br)ccc12,70.2%,45.6%,61.3%,78.5%,50.6%,41.4%,84.1%
NC(Cc1ccc(O)c([N+](=O)[O-])c1)C(=O)O (centres undefined),96.9%,112%,104%,98%,98.5%,103%,99.6%
CN(C)CC1CCC(CN(C)C)C1=O (centres undefined),110%,121%,86.9%,93.7%,93.9%,115%,114%
c1cnc2c(-c3nc4ccc5[nH]ncc5c4c4c3CCCC4)c[nH]c2c1,72.5%,51.9%,18.9%,9.3% (active),0.564% (active),26.9%,54.7%
O=C(/C=C/c1ccco1)Nc1ncc(Cc2cccc(C(F)(F)F)c2)s1,8.55% (active),-49.6% (active),18.4%,12.9%,7.05% (active),,12.2%
O=C1/C(=C/c2ccc([N+](=O)[O-])cc2)COc2ccc(O)cc21,95%,82.4%,-11.7% (active),5.28% (active),-5.5% (active),48%,98.5%
Oc1c(Br)cc(Br)c2ccc(Cn3cc(-c4ccccc4C(F)(F)F)nn3)nc12,107%,93.1%,73.5%,71.5%,49.1%,100%,110%
O=S(=O)(Nc1cc(Cl)ccc1Cl)c1ccc(-c2cnc(C3CC3)o2)cc1,40.5%,-12% (active),21%,12.9%,21.5%,24%,67.4%
COc1ccc(C2=C(Nc3ccc(C(=O)Nc4ccccc4)cc3)C(=O)N(C)C2=O)cc1,115%,106%,106%,102%,107%,91.6%,98.5%
CCCCCCCCCCCCCCCCOCCCOP(=O)(O)C1CCCN(O)C1=O (centres undefined),32.2%,14.3%,20.9%,18.5%,14.5%,7.79% (active),3.73% (active)
O=C(CSc1nnc(-c2cnccn2)n1-c1ccccc1)c1ccc(Cl)cc1,91.6%,106%,106%,94.1%,95.4%,94.8%,108%
CCO/C=N/C1=C(C#N)C(c2ccc(Cl)cc2)c2sc3c(F)cccc3c2O1 (centres undefined),68.8%,-30.4% (active),35.5%,26%,54.2%,42.2%,84.2%
